# From PubChem
# In the library only some 10% were active in any assay of this set; here they are far more common.
# KinaseGlo FLuc: Counterscreen for Luciferase (Kinase-Glo TM) Inhibition. Luciferin 4-monooxygenase (Photuris pensylvanica), Q27757. Kinase-Glo luciferase, ATP luminescence, 8 min. Potency, µM (highest dose often 38.3 µM), inactives show top-dose activity change, negative = inhibition, usual class: inhibitors. hit rate 0.28% among 200,000. AID 1379, 2008; active means well fitted inhibition curve with a large enough effect; inconclusive means small, poorly fitted or top-dose-only effect; further: potency means the concentration at half of the fitted maximal effect; nearly all actives have a fitted effect of over 60% in size
#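 Compound is pinned into ATP-containing buffer (10 uM ATP, imidazole pH 7.2, 7 mM MgCl2). Kinase-Glo luciferase reagent is then added. Light output is recorded following an 8-min room-temperature incubation.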
# HPGD block: qHTS Assay for Inhibitors of HPGD (15-Hydroxyprostaglandin Dehydrogenase); 15-hydroxyprostaglandin dehydrogenase [NAD(+)] (Homo sapiens), P15428; purified HPGD, NADH fluorescence kinetic, PGE2 substrate; Potency, µM, inactives show at the top dose activity change, negative = inhibition, usual class: inhibitors; hit rate 4.3% among 150,000; AID 894, 2007; further: potency means the concentration at half of the fitted maximal effect
#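 20 nM HPGD preincubated 15 min at room temperature with compound in 50 mM Tris-HCl pH 8, 0.01% Tween 20. Started with 1 mM NAD+ and 30 uM prostaglandin E2; NADH fluorescence (360/450 nm) read 5 times over 30-s intervals, last minus first.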
# IMPase cell inh: qHTS Assay for Identifying the Cell-Membrane Permeable IMPase Inhibitors; Inositol monophosphatase 1 (Rattus norvegicus), P97697; CHO-M1 cells, IP1 accumulation, HTRF TR-FRET ratio; inhibition (IP1 accumulation), % at 46.1 µM; 120,000 tested, under 10 active; AID 901, 2007; active means well fitted curve in the direction sought with a large enough effect in the signal ratio, not every such curve was filed as active; inconclusive means small, poorly fitted or top-dose-only effect, or a change in a side signal; inactive means no such curve, though single readings can be large or run the other way; the % refers to the signal ratio;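 further: cells stimulated with carbachol in lithium chloride buffer; plate controls were DMSO basal wells for no effect and reference inhibitor wells for full effect; higher means more IMPase inhibition seen as more IP1 and lower FRET ratio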
# Target sequence (P97697 whole entry, looked up): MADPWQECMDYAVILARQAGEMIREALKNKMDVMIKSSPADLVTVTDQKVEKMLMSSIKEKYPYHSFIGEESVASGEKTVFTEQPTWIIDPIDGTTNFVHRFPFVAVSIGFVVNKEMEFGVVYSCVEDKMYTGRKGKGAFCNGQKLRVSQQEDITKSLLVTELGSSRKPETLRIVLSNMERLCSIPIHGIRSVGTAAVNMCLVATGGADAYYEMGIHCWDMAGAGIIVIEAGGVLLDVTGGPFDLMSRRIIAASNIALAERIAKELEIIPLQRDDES
#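 Measured: the HTRF emission ratio (665/620 nm) plus the 620 nm donor channel, each fitted to the Hill equation to give AC50. Cells were CHO-M1 given compounds up to 46 uM and a 30 min carbachol stimulation at 37C.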
# PNC assembly inh: High Content Assay for Compounds that inhibit the Assembly of the Perinucleolar Compartment; hit rate 3.1% among 140,000; activity change (PNC), negative = inhibition, % at 10 µM; PC3M PTB-GFP, PNC prevalence imaging, 16 h; hits give low values;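 active means readout at or below -70, meaning at least 70% loss of cells showing the perinucleolar compartment, a nuclear body marking cancer cells; inconclusive means readout between -30 and a set limit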;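 further: plate controls were DMSO wells for no effect and camptothecin positive control wells for full effect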
#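 PC3M cells stably expressing PTB-GFP, 750–1000 cells/well, treated 16 h at 37 °C with compound (23 nl of library stock), in duplicate. After paraformaldehyde fixation and Hoechst stain, imaged at 20x; PNC prevalence scored by image analysis.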
# LMNA splice mod: qHTS Assay for Modulators of Lamin A Splicing; HeLa LMNA splicing GFP/RFP minigene ratio, 48 h; Potency, µM (top dose mostly 46.1 µM), for the others: top-dose ratio change, negative = inhibition, usual class: inhibitors; hit rate 0.01% among 200,000; AID 1487, 2009; active means well fitted inhibition curve with a large enough effect in the signal ratio, with a control signal flat, not every such curve was filed as active; inconclusive means small, poorly fitted or top-dose-only effect, or effect the other way, or a change in a side signal; the % refers to the signal ratio; further: potency means the concentration at half of the fitted maximal effect
#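 S3 HeLa stable clones carrying a lamin A-EGFP splicing minigene plus DsRed2 were seeded at 600 cells/well in Opti-MEM with 2% FBS, pin-dosed and incubated 48 h at 37°C. Acumen cytometry (488 nm) gave the GFP/RFP total-intensity ratio.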
# ALDH1A1 block: qHTS Assay for Inhibitors of Aldehyde Dehydrogenase 1 (ALDH1A1); Aldehyde dehydrogenase 1A1 (Homo sapiens), P00352; Purified ALDH1A1, NADH fluorescence, propionaldehyde substrate; hit rate 7.3% among 220,000; Potency, µM (doses to about 75.3 µM), for the others: at the highest dose activity, negative = inhibition, most hits filed as inhibitors; AID 1030, 2008;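 further: potency means the concentration at half of the fitted maximal effect; plate controls were no enzyme wells and a reference inhibitor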
# Target sequence (P00352 whole entry, looked up): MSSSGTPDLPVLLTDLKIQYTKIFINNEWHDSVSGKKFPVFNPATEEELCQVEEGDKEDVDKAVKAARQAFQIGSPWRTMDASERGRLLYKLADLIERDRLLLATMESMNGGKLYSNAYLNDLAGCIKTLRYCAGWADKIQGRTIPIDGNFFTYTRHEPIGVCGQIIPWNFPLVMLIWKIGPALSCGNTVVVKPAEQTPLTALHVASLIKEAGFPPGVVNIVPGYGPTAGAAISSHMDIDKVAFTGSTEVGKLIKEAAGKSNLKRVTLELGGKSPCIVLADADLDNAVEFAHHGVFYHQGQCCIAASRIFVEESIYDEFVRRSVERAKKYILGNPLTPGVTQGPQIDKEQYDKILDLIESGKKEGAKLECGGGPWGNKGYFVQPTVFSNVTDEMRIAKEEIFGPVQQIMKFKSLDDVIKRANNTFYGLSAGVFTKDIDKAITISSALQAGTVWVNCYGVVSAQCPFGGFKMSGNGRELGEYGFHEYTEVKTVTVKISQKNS
# Active calls of the source: *; u = inconclusive; x = no result shown; [ ] = another dose, or the depositor's remark. Unless noted, the call rests on the fitted dose curve; in most records, active means well fitted inhibition curve with a large enough effect (not every such curve was filed as active); inconclusive means small, poorly fitted or top-dose-only effect, or another doubt; inactive means no such curve, though single readings can be large or run the other way. Unless noted, on the % scale 0 is the no-effect control and ±100 the full control effect.
SMILES,KinaseGlo FLuc,HPGD block,IMPase cell inh,PNC assembly inh,LMNA splice mod,ALDH1A1 block
CCSC1=NSC2=NC(=O)/C(=C\c3coc4ccccc4c3=O)C(=N)N12,-2%,28µM*,x,u,-17%,u
COc1ccc(-n2c(=S)[nH]c3cc(C(=O)Nc4ccc(OC)c(OC)c4)ccc3c2=O)cc1,-1%,-14%,-9,17,-7%,-2%
COc1ccc(-c2cc(=O)c3c(O)cc(O[C@@H]4OC(COC5OC(C)C(O)C(O)[C@@H]5O)C(O)C(O)C4O)cc3o2)cc1 (stereo not given in full),-3%,22µM*,x,x,x,-5%
COc1cccc(OC)c1Nc1nc(C)nc2c1nnn2Cc1ccccc1Cl,0%,x,x,x,u,4%
CC(=O)NC1=NC(=O)C(C)S1 (stereo not given),0%,-10%,7,2,4%,1%
CCOC(=O)CNNC(=O)Nc1ccc(Cl)c(Cl)c1,-4%,-1%,x,10,-3%,0%
CCC(=O)N1CCN(c2ccc(NC(=O)c3ccc(Br)o3)cc2)CC1,-2%,-5%,x,-94*,-4%,-1%
CCOc1ccc(N2C(=O)C(Cl)=C(Nc3ccccc3O)C2=O)cc1,-1%,25µM*,6,-17,-12%,14µM*
O=C(O)CCCC(=O)Nc1ccc(Br)cc1,8%,-4%,9,-100*,1%,15%
O=C(C1=C[C@@H]2[C@H]3C(=O)N(c4ccccc4)C(=O)[C@H]3[C@@H](C(=O)c3ccc(Cl)cc3)N2C=C1)c1ccccc1,-4%,-16%,x,-27,-1%,20µM*
O=C(COC(=O)C1CC2C=CC1C2)NCc1ccccc1Cl (stereo not given),15%,-14%,x,-12,13%,-4%
O=C(COC(=O)C1=Cc2ccccc2OC1)NC1CCCC1,5%,-23%,3[1.84 µM],-83*,-3%,9%
COc1ccc(C(Nc2ccccn2)c2oc(CO)cc(=O)c2O)cc1 (stereo not given),-4%,u,x,6,-4%,u
CCS(=O)(=O)c1ccc(NC(=O)c2ccccc2Cl)c(O)c1,7%,-20%,5,-8,2%,16µM*
CCN(CC)CCNC(=O)c1ccc2c(c1)ncn2C1CCCCC1,1%,-2%,3,-22,-5%[0.0737 µM],-7%
CC1=NN(c2ccc(F)cc2)C(=O)C1C(c1cccc(O)c1)c1c(C)[nH]n(-c2ccc(F)cc2)c1=O (stereo not given),-1%,18µM*,8,4,7%,8.9µM*
COc1cc(/C=C/c2sc3ccccc3[n+]2CCCS(=O)(=O)[O-])ccc1O,8.9µM*,x,x,x,x,u
CN(C)CCC[C@@H]1c2ccccc2Oc2ccc(C(F)(F)F)cc21,-4%[7.66 µM],-2%,x,x,x,10%[13.5 µM]
Cc1cc(=O)n(Cc2c(F)cccc2Cl)c2c1c(C)nn2-c1cccc(F)c1,x,x,x,x,-6%[46 µM],x
O=C(CC(SCCO)c1ccc2c(c1)OCO2)c1cccs1 (stereo not given),10%,-13%,-3,-112*,u,10%
O=C(CSc1nnc(C2CC2)n1Cc1ccccc1)N1CCN(S(=O)(=O)c2ccccc2)CC1,-2%,-13%,5,-11,u,-4%
CCOc1ccc(S(=O)(=O)NCc2csc(C)n2)cc1,1%,-9%,9,-91*,u,3%
O=C(N/N=C\c1ccco1)Nc1cccc(Cl)c1,0%,-29%,3,13,-7%,28µM*
Cc1cccc(CNC(=O)Cn2nc(C)c3nn(-c4ccc(Cl)cc4)c(C)c3c2=O)c1,x,x,x,x,-5%[46 µM],x
O=C(Nc1cc(F)ccc1F)c1cc2nc(-c3ccco3)cc(C(F)(F)Cl)n2n1,x,x,x,x,8%[46 µM],x
SMILES,KinaseGlo FLuc,HPGD block,IMPase cell inh,PNC assembly inh,LMNA splice mod,ALDH1A1 block
O=c1c2ccccc2c(C=NCCCN2CCOCC2)c(O)n1Cc1ccc2c(c1)OCO2,0%,x,x,x,u,-11%
Cc1ccc(NC(=O)CNC(=O)c2cccs2)cc1S(=O)(=O)Nc1ccc(Cl)cc1,0%,-14%,x,-113*,u,-3%
COc1cc(SC#N)ccc1N=Cc1c(C)[nH]n(-c2ccc(Cl)cc2)c1=O,-18%,-20%,7,23,8%,2.5µM*
Cn1c(SCC(=O)Nc2cc(C(C)(C)C)nn2-c2ccccc2)nc2ccccc21,-2%,-1%,13,-14,u,4%
CCOC(=O)c1sc(=S)n(-c2cc(OC)ccc2OC)c1N,0%,3.5µM*,-14,23,-10%,3.2µM*
Cc1ccc(NC2=C/C(=N/S(=O)(=O)c3cccs3)c3ccccc3C2=O)cc1,-27%,-3%,x,-101*,u,12%
COc1ccc(C(=O)/C=C(\N)C(F)(F)F)c(O)c1,-2%,-14%,1,20,8%,8.9µM*
CC12CC[C@@](C(=O)O)(C(=O)C1=O)C2(C)C,-2%,0%,x,x,x,0%
C=Cc1ccc(COc2ccc3oc(-c4ccccc4)c(C(=O)OCC)c3c2)cc1,x,x,-1,x,x,x
COc1ccc(/C=N/n2cnn(Cc3ccccc3Cl)c2=S)cc1,2%,x,x,x,-6%[46 µM],10µM*
COc1ccc2c(c1)O[C@@H](c1ccc3c(c1)OCO3)[C@H](OC(=O)N[C@H]1CCCc3ccccc31)C2=O,5%,4%,x,x,x,-13%
CCn1cc(C(=O)Nc2ccc(C(=O)N3CCCC3)cc2)c(=O)c2ccc(C)nc21,-4%,4µM*,-3,-6,7%,11%
O=C(NCCN1CCc2ccccc2C1)C1CCN(S(=O)(=O)N2CCCCC2)CC1,-1%,-8%,0,5,10%,18µM*
COc1ccccc1-c1ccc(=O)n(CC(=O)Nc2ccc(C(=O)N3CCCC3)cc2)n1,-2%,14µM*,-5,-11,-5%,u
Cn1c(=O)c(-c2cccc(Cl)c2)nc2cncnc21,-3%,-22%,x,x,x,-13%
Cc1cc(C(=O)COC(=O)Cc2n[nH]c(=O)c3ccccc23)c(C)n1-c1ccc2c(c1)OCO2,3%,-19%,4,u,u,-4%
CCOc1ccc(CC(=O)NCCS(=O)(=O)N2CCN(c3ccc(OC)cc3)CC2)cc1,x,x,x,x,11%[46 µM],x
CCCCOc1ccc(C(=O)C(CN2CCOCC2)c2ccccc2)cc1 (stereo not given),-1%,-3%,18,u,u,4%
O=C(N=Nc1c(O)[nH]c2ccccc12)c1ccc2c(c1)OCO2,10µM*,x,x,x,-8%[46 µM],-4%
Cc1ccc(C)c(NC(=O)Nc2cc3c(cc2N2CCCCC2)n(C)c(=O)n3C)c1,x,x,1,x,x,x
CCOC(=O)C1=C(C)NC2(O)c3ccccc3C(=O)C12O (stereo not given),-3%,-15%,1,20,13%,u
CNc1cc(OC)c(C(=O)N[C@@H]2CCN(Cc3ccccc3)[C@H]2C)cc1Cl,-2%,-16%,14,x,x,1%
CCN1C(=O)[C@H]2[C@H]3[C@H](O)[C@H](O)C/C(=N/O[C@@H](C)c4cn([C@H](CO)Cc5ccccc5)nn4)[C@@H]3CC[C@@H]2C1=O,x,x,x,x,x,2%[13.5 µM]
